Measurements as given in PubChem BioAssay (EPA / NIEHS).
A structure can be active in one record and inactive in another. Active and inactive are the calls of the source. The calls were made as follows: active = hit-call score of the fitted dose curve at least 0.9, where 1 is the maximum; inactive = score below 0.9.

Legend:
Conditions in all cases: mRNA level, 48 h; actives raise or lower the signal
[1] = read-out: Glutamate-cysteine ligase catalytic (GCLC), GCLC (gene 2729); assay: LTEA_HepaRG_GCLC: Life Technologies and Expression Analysis (LTEA) Assay for Glutamate-cysteine ligase catalytic (GCLC) using HepaRG (AID 2283498)
Procedure, shortened: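 HepaRG, 48 h exposure, 8-pt half-log series from 100 uM, 0.5% DMSO vehicle; TaqMan qRT-PCR for GCLC mRNA, housekeeping-normalized; bidirectional curve fit vs DMSO baseline.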

[2] = read-out: growth arrest and DNA damage 45 (GADD45G), GADD45G (gene 10912); assay: LTEA_HepaRG_GADD45G: Life Technologies and Expression Analysis (LTEA) Assay for growth arrest and DNA damage 45 (GADD45G) using HepaRG (AID 2283499)
Procedure, shortened: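 Human hepatic HepaRG line treated 48 h with chemicals (eight concentrations, half-log steps from 100 uM); transcript induction or repression of GADD45G scored by qRT-PCR versus DMSO vehicle.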

[3] = read-out: Glutamate-cysteine ligase regulatory (GCLM), GCLM (gene 2730); assay: LTEA_HepaRG_GCLM: Life Technologies and Expression Analysis (LTEA) Assay for Glutamate-cysteine ligase regulatory (GCLM) using HepaRG (AID 2283500)
Procedure, shortened: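 In this multiplexed HepaRG gene-expression assay, GCLM mRNA change after 48 h treatment (8 concentrations, max 100 uM) was scored against DMSO by bidirectional curve fitting.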

[4] = read-out: Glutathione S-transferase M3 (GSTM3), GSTM3 (gene 2947); assay: LTEA_HepaRG_GSTM3: Life Technologies and Expression Analysis (LTEA) Assay for Glutathione S-transferase M3 (GSTM3) using HepaRG (AID 2283501)
Procedure, shortened: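 Changes in GSTM3 expression, an oxidative-stress marker, were scored by bidirectional curve fitting against 0.5% DMSO vehicle. Human HepaRG cultures received chemicals for 48 h in duplicate, highest concentration 100 uM with half-log dilutions.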

[5] = read-out: Heat shock 70 kDa protein 1 (HSPA1A), gene 3303; assay: LTEA_HepaRG_HSPA1A: Life Technologies and Expression Analysis (LTEA) Assay for Heat shock 70 kDa protein 1 (HSPA1A) using HepaRG (AID 2283502)
Procedure, shortened: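 An oxidative-stress marker readout: HepaRG cells treated 48 h in duplicate with an eight-point series (highest 100 uM) had HSPA1A mRNA quantified by TaqMan qRT-PCR. Activity was fitted in both directions using 0.5% DMSO as baseline.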

[6] = read-out: Hypoxia-inducible factor 1-alpha (Homo sapiens) (UniProt Q16665); assay: LTEA_HepaRG_HIF1A: Life Technologies and Expression Analysis (LTEA) Assay for Hypoxia-inducible factor 1 (HIF1A) Trancription factor using HepaRG (AID 2283503);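 also: HIF1A transcript by TaqMan qRT-PCR normalized to ACTB GAPDH and POLR2A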
Procedure, shortened: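 Gain- or loss-of-signal HIF1A mRNA changes are fitted against a DMSO baseline. HepaRG cultures receive eight concentrations, highest 100 uM, for 48 h in serum-free induction medium with 0.5% DMSO.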

[7] = read-out: 3-Hydroxy-3-Methylglutaryl-CoA Synthase 2 (HMGCS2), HMGCS2 (gene 3158); assay: LTEA_HepaRG_HMGCS2: Life Technologies and Expression Analysis (LTEA) Assay for 3-Hydroxy-3-Methylglutaryl-CoA Synthase 2 (HMGCS2) using HepaRG (AID 2283504)
Procedure, shortened: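 Expression of HMGCS2 in human HepaRG liver cells is measured by qRT-PCR 48 h after dosing (highest 100 uM, half-log series, 0.5% DMSO). Values come from bidirectional concentration-response fitting with DMSO as baseline.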

[8] = read-out: HGF (gene 3082); assay: LTEA_HepaRG_HGF: Life Technologies and Expression Analysis (LTEA) Assay for Hepatocyte Growth Facto (HGF) using HepaRG (AID 2283505)
Procedure, shortened: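 Gain or loss of HGF mRNA in human HepaRG liver cells after 48 h chemical exposure; eight concentrations up to 100 uM with 0.5% DMSO vehicle, quantified by TaqMan qRT-PCR.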

[9] = read-out: Insulin Like Growth Factor 1 (IGF1), IGF1 (gene 3479); assay: LTEA_HepaRG_IGF1: Life Technologies and Expression Analysis (LTEA) Assay for Insulin Like Growth Factor 1 (IGF1) using HepaRG (AID 2283506)
Procedure, shortened: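 Endpoint: IGF1 mRNA change by qRT-PCR, housekeeping-normalized, fitted bidirectionally relative to 0.5% DMSO vehicle. Human HepaRG cells were treated 48 h in serum-free induction medium, eight half-log concentrations topping at 100 uM.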

[10] = read-out: Intercellular Adhesion Molecule 1 (ICAM1), ICAM1 (gene 3383); assay: LTEA_HepaRG_ICAM1: Life Technologies and Expression Analysis (LTEA) Assay for Intercellular Adhesion Molecule 1 (ICAM1) using HepaRG (AID 2283507)
Procedure, shortened: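 Gain or loss of transcript in HepaRG hepatic cells is quantified by qRT-PCR after 48 h chemical exposure (up to 100 uM, half-log steps), with DMSO as baseline.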

[11] = read-out: Insulin-like growth factor-binding protein 1 (IGFBP1), IGFBP1 (gene 3484); assay: LTEA_HepaRG_IGFBP1: Life Technologies and Expression Analysis (LTEA) Assay for Insulin-like growth factor-binding protein 1 (IGFBP1) using HepaRG (AID 2283508)
Procedure, shortened: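 mRNA induction or loss was quantified by qRT-PCR after 48 h chemical exposure of human HepaRG cells, with 0.5% DMSO as vehicle and baseline. Concentration-response over eight points up to 100 uM.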

[12] = read-out: Interleukin 6 (IL6), IL6 (gene 3569); assay: LTEA_HepaRG_IL6: Life Technologies and Expression Analysis (LTEA) Assay for Interleukin 6 (IL6) using HepaRG (AID 2283509)
Procedure, shortened: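 qRT-PCR read-out of IL6 transcript, normalized to three housekeeping genes, after 48 h chemical exposure of HepaRG cells; 8-point half-log series, top 100 uM, 0.5% DMSO vehicle. Bidirectional curve fitting against DMSO baseline.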

[13] = read-out: Interleukin 6 Receptor (IL6R), IL6R (gene 3570); assay: LTEA_HepaRG_IL6R: Life Technologies and Expression Analysis (LTEA) Assay for Interleukin 6 Receptor (IL6R) using HepaRG (AID 2283510)
Procedure, shortened: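 In this HepaRG screen, test chemicals act on cells for 48 h at up to 100 uM (eight half-log points, duplicate wells). IL6R expression is quantified by qRT-PCR after normalization to ACTB, GAPDH and POLR2A, with DMSO as baseline.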

[14] = read-out: Potassium channel subfamily K member 1 (KCNK1), KCNK1 (gene 3775); assay: LTEA_HepaRG_KCNK1: Life Technologies and Expression Analysis (LTEA) Assay for Potassium channel subfamily K member 1 (KCNK1) using HepaRG (AID 2283511)
Procedure, shortened: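 HepaRG, 48 h exposure, 8-pt half-log series top 100 uM, 0.5% DMSO vehicle, duplicates. Readout: KCNK1 transcript by qRT-PCR (Fluidigm array), housekeeping-normalized; bidirectional curve fit relative to DMSO baseline.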

[15] = read-out: Keratin 19 (KRT19), KRT19 (gene 3880); assay: LTEA_HepaRG_KRT19: Life Technologies and Expression Analysis (LTEA) Assay for Keratin 19 (KRT19) using HepaRG (AID 2283512)
Procedure, shortened: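 Gene-expression endpoint in the human liver line HepaRG after 48 h exposure to up to 100 uM test chemical with 0.5% DMSO vehicle; KRT19 mRNA by qRT-PCR, analyzed bidirectionally versus DMSO.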

[16] = read-out: JUN Transcription Factor, JUN (gene 3725); assay: LTEA_HepaRG_JUN: Life Technologies and Expression Analysis (LTEA) Assay for JUN Transcription Factor using HepaRG (AID 2283513)
Procedure, shortened: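 Gene-expression endpoint: JUN mRNA (qRT-PCR, normalized to three reference genes) in HepaRG cultures treated 48 h with chemicals, duplicate wells, 100 uM maximum with half-log dilutions; bidirectional fitting relative to 0.5% DMSO.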

[17] = read-out: Lipase C (LIPC), LIPC (gene 3990); assay: LTEA_HepaRG_LIPC: Life Technologies and Expression Analysis (LTEA) Assay for Lipase C (LIPC) using HepaRG (AID 2283514)
Procedure, shortened: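 HepaRG, 48 h exposure, 8-pt half-log series from 100 uM in 0.5% DMSO, duplicates. Readout: LIPC mRNA by Fluidigm qRT-PCR, housekeeping-normalized (ACTB/GAPDH/POLR2A). Gain or loss fitted bidirectionally against DMSO baseline.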

[18] = read-out: Lipoprotein lipase (LPL), LPL (gene 4023); assay: LTEA_HepaRG_LPL: Life Technologies and Expression Analysis (LTEA) Assay for Lipoprotein lipase (LPL) using HepaRG (AID 2283515)
Procedure, shortened: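 HepaRG, 48 h exposure, 8-pt half-log dilutions from 100 uM, 0.5% DMSO vehicle, duplicates; qRT-PCR (Fluidigm array) of LPL mRNA vs housekeeping genes; bidirectional curve fit relative to DMSO baseline.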

[19] = read-out: MicroRNA 122 (MIR122), gene 406906; assay: LTEA_HepaRG_MIR122: Life Technologies and Expression Analysis (LTEA) Assay for MicroRNA 122 (MIR122) using HepaRG (AID 2283516); also: the transcript read is the microRNA miR-122
Procedure, shortened: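 Changes in transcript abundance, up or down relative to 0.5% DMSO vehicle, were scored after 48 h chemical treatment of HepaRG cells (maximum 100 uM). Quantification used TaqMan qRT-PCR normalized to housekeeping genes.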

[20] = read-out: matrix metalloproteinase-10 (MMP10), MMP10 (gene 4319); assay: LTEA_HepaRG_MMP10: Life Technologies and Expression Analysis (LTEA) Assay for matrix metalloproteinase-10 (MMP10) using HepaRG (AID 2283517)
Procedure, shortened: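 Transcript levels come from Fluidigm qRT-PCR normalized to three housekeeping genes, with curves fitted bidirectionally against 0.5% DMSO. Human HepaRG cells were dosed for 48 hours at concentrations up to 100 uM.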

Sequence of Hypoxia-inducible factor 1-alpha (Homo sapiens) (Q16665 whole entry, looked up): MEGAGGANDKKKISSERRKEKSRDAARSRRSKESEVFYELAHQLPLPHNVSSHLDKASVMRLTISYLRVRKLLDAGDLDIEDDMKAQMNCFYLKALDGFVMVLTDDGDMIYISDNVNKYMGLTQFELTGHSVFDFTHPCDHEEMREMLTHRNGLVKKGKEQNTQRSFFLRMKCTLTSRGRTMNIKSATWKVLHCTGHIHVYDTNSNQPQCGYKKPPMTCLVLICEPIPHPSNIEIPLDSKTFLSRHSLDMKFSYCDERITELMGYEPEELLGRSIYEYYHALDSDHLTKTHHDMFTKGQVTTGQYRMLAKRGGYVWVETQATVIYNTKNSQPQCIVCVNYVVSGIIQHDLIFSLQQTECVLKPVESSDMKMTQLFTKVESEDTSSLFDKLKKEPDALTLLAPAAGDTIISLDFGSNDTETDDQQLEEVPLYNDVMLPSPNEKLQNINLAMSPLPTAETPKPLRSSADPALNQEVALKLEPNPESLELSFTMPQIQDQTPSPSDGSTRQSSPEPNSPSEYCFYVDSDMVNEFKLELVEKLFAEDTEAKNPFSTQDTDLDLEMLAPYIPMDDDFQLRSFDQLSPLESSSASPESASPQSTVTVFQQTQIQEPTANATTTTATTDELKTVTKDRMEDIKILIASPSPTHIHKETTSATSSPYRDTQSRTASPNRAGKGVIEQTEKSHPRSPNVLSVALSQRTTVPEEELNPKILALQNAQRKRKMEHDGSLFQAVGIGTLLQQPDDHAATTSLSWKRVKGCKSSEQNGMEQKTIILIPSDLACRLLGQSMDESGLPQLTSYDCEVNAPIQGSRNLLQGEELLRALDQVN

## CCCCC(CC)COC(=O)c1ccccc1C(=O)O (stereo not drawn)
[1]
  outcome: inactive
[2]
  outcome: inactive
[3]
  outcome: inactive
[4]
  outcome: inactive
[5]
  outcome: inactive
[6]
  outcome: inactive
[7]
  outcome: inactive
[8]
  outcome: inactive
[9]
  AC50: 50.8 µM (active)
[10]
  outcome: inactive
[11]
  outcome: inactive
[12]
  outcome: inactive
[13]
  outcome: inactive
[14]
  outcome: inactive
[15]
  outcome: inactive
[16]
  outcome: inactive
[17]
  outcome: inactive
[18]
  outcome: inactive
[19]
  outcome: inactive
[20]
  outcome: inactive

## c1ccc(Nc2ccccc2)cc1
[2]
  outcome: inactive
[3]
  outcome: inactive
[4]
  outcome: inactive
[5]
  outcome: inactive
[6]
  outcome: inactive
[7]
  outcome: inactive
[8]
  outcome: inactive
[9]
  outcome: inactive
[10]
  outcome: inactive
[11]
  outcome: inactive
[12]
  outcome: inactive
[13]
  outcome: inactive
[14]
  outcome: inactive
[15]
  outcome: inactive
[16]
  outcome: inactive
[17]
  outcome: inactive
[18]
  outcome: inactive
[19]
  outcome: inactive
[20]
  outcome: inactive

## COC(=O)CSc1cc(N=c2sc(=O)n3n2CCCC3)c(F)cc1Cl
[2]
  outcome: inactive
[3]
  outcome: inactive
[4]
  outcome: inactive
[5]
  outcome: inactive
[6]
  outcome: inactive
[7]
  outcome: inactive
[8]
  outcome: inactive
[9]
  outcome: inactive
[10]
  outcome: inactive
[11]
  outcome: inactive
[12]
  outcome: inactive
[13]
  outcome: inactive
[14]
  outcome: inactive
[15]
  outcome: inactive
[16]
  outcome: inactive
[17]
  outcome: inactive
[18]
  outcome: inactive
[19]
  outcome: inactive
[20]
  outcome: inactive

## CCCCOC(=O)C(C)Oc1ccc(Oc2ccc(C(F)(F)F)cn2)cc1 (stereo not drawn)
[2]
  outcome: inactive
[3]
  outcome: inactive
[4]
  outcome: inactive
[5]
  outcome: inactive
[6]
  outcome: inactive
[7]
  outcome: inactive
[8]
  outcome: inactive
[9]
  outcome: inactive
[10]
  outcome: inactive
[11]
  outcome: inactive
[12]
  outcome: inactive
[13]
  outcome: inactive
[14]
  outcome: inactive
[15]
  outcome: inactive
[16]
  outcome: inactive
[17]
  outcome: inactive
[18]
  outcome: inactive
[19]
  outcome: inactive
[20]
  outcome: inactive

## CCN(Cc1c(F)cccc1Cl)c1c([N+](=O)[O-])cc(C(F)(F)F)cc1[N+](=O)[O-]
[1]
  AC50: 50 µM (active)
[2]
  outcome: inactive
[3]
  AC50: 50 µM (active)
[4]
  outcome: inactive
[5]
  AC50: 50 µM (active)
[6]
  outcome: inactive
[7]
  AC50: 50 µM (active)
[8]
  outcome: inactive
[9]
  AC50: 50 µM (active)
[10]
  outcome: inactive
[11]
  AC50: 28.8 µM (active)
[12]
  outcome: inactive
[13]
  outcome: inactive
[14]
  outcome: inactive
[15]
  AC50: 18.1 µM (active)
[16]
  outcome: inactive
[17]
  AC50: 50 µM (active)
[18]
  outcome: inactive
[19]
  outcome: inactive
[20]
  outcome: inactive

## CC(C)(c1ccc(O)cc1)c1ccc(O)cc1
[1]
  outcome: inactive
[2]
  outcome: inactive
[3]
  outcome: inactive
[4]
  outcome: inactive
[5]
  AC50: 0.0172 µM (active)
  outcome: inactive
[6]
  outcome: inactive
[7]
  outcome: inactive
[8]
  outcome: inactive
[9]
  outcome: inactive
[10]
  outcome: inactive
[11]
  outcome: inactive
[12]
  outcome: inactive
[13]
  outcome: inactive
[14]
  outcome: inactive
[15]
  outcome: inactive
[16]
  outcome: inactive
[17]
  outcome: inactive
[18]
  outcome: inactive
[19]
  outcome: inactive
[20]
  outcome: inactive
